The values below come from PubChem BioAssay.

A short description of test [1]: reducers of endogenous Her2 protein level, primary screen, SKBR3 breast tumor cells, AlphaScreen, ATP viability (AID 461;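 active = Her2 level under about 52% in both replicate screens, with viability over 70% of control, limit read from the data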;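 as to Her2 level: lower value means less Her2 protein in the cells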;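 as to viability: percent of carrier control wells set as 100% viability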). The note with it: 18-24 h, measured here: SKBR3 viability, ATP luminescence, at 10 µM.
The target of test [2] is Receptor tyrosine-protein kinase erbB-2 (Homo sapiens) (UniProt P04626). Described as above. The note with it: 18-24 h, at 10 µM, stronger effect = lower value.
The nature of test [3]: SK-BR-3 cell growth inhibitors, pilot screen, 24 h, human (AID 572;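 active = viability at or below 10% of carrier control in both of two separate runs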;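 also: compound exposure lasted between 18 and 24 h rather than exactly 24 h; 100% = carrier-treated control wells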). The note with it: SK-BR-3 viability, CellTiter-Glo luminescence, at 10 µM, stronger effect = lower value.
Test [4] is described as follows: HUVEC growth inhibition – cell-based, human, primary screen (AID 575;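 active = viability at or below 30% in both replicate assays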;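 also: 100% = median of untreated cell wells with 0.1% DMSO on each plate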). The note with it: HUVEC proliferation, CellTiter-Glo luminescence, 72 h; at 10 µM; stronger effect = lower value.
Test [5] can be described thus: growth inhibitors of H69AR lung tumor, primary screen, human, duplicate replicates (AID 580;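 active = viability at or under a set limit in both replicates, limit being median viability minus 3 SD, cut at about 48% in these data, passing the limit was not always enough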;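 also: 100% = mean luminescence of untreated wells and 0% = no signal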). The note with it: H69AR lung tumor cells viability, ATP luminescence, 72 h; at 10 µM; stronger effect = lower value.
A short description of test [6]: reversal of MRP1-mediated doxorubicin resistance, pilot screen, H69AR cells, doxorubicin co-treatment (AID 601;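 active = viability loss from added drug above about 55%, and viability with drug at most 40%, in both replicates, limit read from the data, passing the limit was not always enough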). The note with it: CellTiter-Glo, 72 h, at 10 µM; for differential viability (reversal): stronger effect = higher value.
Test [7] can be described thus: 384-well plate pilot, post-Golgi transport modulator project, inhibition of yeast transport mutant growth (AID 636; in the data active = inhibition above about 31%). The note with it: absorbance 615 nm, about 18 h, stronger effect = higher value.
Test [8] can be described thus: growth suppression of yeast trafficking mutant, preliminary HTS, modulators of trafficking downstream of Golgi apparatus project, 1536-format plate, OD 615 nm (AID 637; in the data active = inhibition above about 30%). The note with it: yeast transport mutant growth, absorbance 615 nm, 18 h; stronger effect = higher value.
The nature of test [9]: OD615 S. cerevisiae growth inhibition, permissive medium, pilot counter-assay, permissive growth control for S. cerevisiae lifespan shortening project (AID 705;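 active = growth inhibition above 25% in both replicates, a cutoff set 3 SD above the mean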). The note with it: OD615, 24 h, at 10 µM, stronger effect = higher value.
Test [10] can be described thus: Restrictive medium S. cerevisiae growth inhibition, OD615, pilot screen of yeast lifespan reduction project, restrictive growth control (AID 706;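 active = growth inhibition above a set limit, 3 SD over mean compound inhibition, in both replicates, cut at about 43% in these data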;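 also: modified DeaD lifespan yeast strain shifted to restrictive glucose medium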). The note with it: OD615, 48 h, at 10 µM, stronger effect = higher value.
Test [11] in a line: viability gain of MRP-1-high H69AR cells under doxorubicin, pilot screen, MRP-1 activator project, CellTiter-Glo, duplicate (AID 807;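 active = viability increase at or above a cutoff of the median across tested compounds plus 3 SD, cut at about 8.5% in these data, passing the limit was not always enough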;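 also: compound pretreatment 18-22 h then 72 h combined with doxorubicin; 0% = doxorubicin alone and 100% = vehicle without doxorubicin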). The note with it: H69AR viability with doxorubicin, CellTiter-Glo luminescence; at 10 µM; stronger effect = higher value.
A short description of test [12]: growth suppression of beta-catenin knockout HCT116, pilot screen, human colon tumor cells (AID 823).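 Also: 0% = wells killed by 20 µM Hyamine and 100% = untreated DMSO cell wells.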 The note with it: CellTiter-Glo, 60 h, at 10 µM, stronger effect = lower value.
Test [13] can be described thus: growth suppression of PTEN-deleted HCT116, pilot screen, cell-based, HCT116 clonal line, CellTiter-Glo (AID 824;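 active = viability at or below 27.92% in each of two runs, the all-compound median minus 4 SD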;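 also: 0% = 20 µM Hyamine control and 100% = vehicle cell control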). The note with it: 60 h, at 10 µM, stronger effect = lower value.
Test [14] can be described thus: inhibitors of the yeast RAM network, pilot screen, dse1pr::URA3 reporter, 5-FOA selection (AID 869;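 active = inhibition over a set limit, the all-compound mean plus 3 SD, in both replicate runs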;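 also: 0% = DMSO wells with no growth and 100% = 10 µM 1-NA-PP1 with full growth; RAM network block rescues cells from 5-FOA so hits raise OD615 growth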). The note with it: S. cerevisiae dse1pr::URA3 5-FOA growth, OD615, 2 d; at 10 µM; stronger effect = higher value; strain carries analog-sensitive mutant Cbk1 kinase.
Test [15] in a line: RAM signaling pathway blockade in yeast – S. cerevisiae, Pdr1DBD-CYC8 efflux-inhibited sensitized strain, primary screen (AID 1298;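 active = RAM network inhibition above 8.4% in each of two replicates, 3 SD over the compound average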;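 also: 0% = DMSO untreated cells without growth and 100% = 10 µM 1-NA-PP1 full growth; higher means more yeast growth rescued from 5-FOA killing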). The note with it: S. cerevisiae cbk1-as DSE1-URA3 strain, 5-FOA growth OD615, 2 d; at 50 µM; stronger effect = higher value.
[16] abbreviates: H69AR cells + 2 uM doxorubicin, measured here: viability with 2 uM doxorubicin, stronger effect = lower value.
The mark [17] stands for this setting: H69AR cells, compound alone cytotoxicity.

SMILES strings stand for the structures. Inconclusive results are not listed. Calls of active or inactive are those of the source.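 The calls were made as follows, unless noted: active = cell viability at or below a set limit in both duplicate runs, the limit being the all-compound median minus 4 SD (cut at about 23% in these data, passing the limit was not always enough); inconclusive = no clear call, values can overlap the other calls; inactive = the rest.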

Sequence of Receptor tyrosine-protein kinase erbB-2 (Homo sapiens) (P04626 whole entry, looked up): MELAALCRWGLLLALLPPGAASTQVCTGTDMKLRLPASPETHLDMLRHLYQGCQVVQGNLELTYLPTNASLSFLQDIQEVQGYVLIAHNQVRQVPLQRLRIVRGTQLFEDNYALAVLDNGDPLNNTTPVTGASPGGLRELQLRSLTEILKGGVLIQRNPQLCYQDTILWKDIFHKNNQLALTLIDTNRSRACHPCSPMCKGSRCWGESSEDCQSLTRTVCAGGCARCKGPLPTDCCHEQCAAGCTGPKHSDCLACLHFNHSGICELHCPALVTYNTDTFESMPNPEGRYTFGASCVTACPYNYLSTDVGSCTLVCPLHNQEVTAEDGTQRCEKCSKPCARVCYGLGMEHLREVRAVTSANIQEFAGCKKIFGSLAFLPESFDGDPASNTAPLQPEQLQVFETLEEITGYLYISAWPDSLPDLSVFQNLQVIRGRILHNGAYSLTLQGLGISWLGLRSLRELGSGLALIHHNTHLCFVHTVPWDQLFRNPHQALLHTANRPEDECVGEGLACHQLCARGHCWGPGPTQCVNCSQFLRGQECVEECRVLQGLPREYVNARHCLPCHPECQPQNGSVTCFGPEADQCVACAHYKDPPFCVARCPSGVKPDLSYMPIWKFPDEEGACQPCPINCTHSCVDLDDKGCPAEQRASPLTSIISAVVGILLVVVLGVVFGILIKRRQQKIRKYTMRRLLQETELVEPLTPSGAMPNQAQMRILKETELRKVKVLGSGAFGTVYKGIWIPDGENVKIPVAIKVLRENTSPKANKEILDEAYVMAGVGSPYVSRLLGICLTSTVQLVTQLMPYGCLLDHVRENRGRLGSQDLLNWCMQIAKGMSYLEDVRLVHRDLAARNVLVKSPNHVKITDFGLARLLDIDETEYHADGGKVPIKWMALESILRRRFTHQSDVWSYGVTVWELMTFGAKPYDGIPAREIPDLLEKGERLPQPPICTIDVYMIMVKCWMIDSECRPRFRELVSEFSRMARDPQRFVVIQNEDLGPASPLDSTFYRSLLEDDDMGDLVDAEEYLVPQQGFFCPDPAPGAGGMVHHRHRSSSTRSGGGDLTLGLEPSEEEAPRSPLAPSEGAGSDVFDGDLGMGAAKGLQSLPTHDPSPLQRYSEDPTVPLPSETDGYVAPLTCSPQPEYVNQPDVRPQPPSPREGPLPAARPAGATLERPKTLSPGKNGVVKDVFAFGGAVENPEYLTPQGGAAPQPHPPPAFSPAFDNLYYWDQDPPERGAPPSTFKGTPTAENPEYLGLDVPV

Consider `Cc1ccccc1CSc1nnc(C)c(=O)[nH]1`, for which the viability in test [1] was 90%; in test [3], 90% (inactive); in test [4] it was 104% (inactive); in test [5], 97.2% (inactive); in test [6] (setting [16]), 92.5%; in [6] (setting [17]) it was 97.2%. The viability was 98.8% (inactive) in test [12] and 99% (inactive) in test [13]. In addition, the Her2 level in test [2] is 106% (inactive). Also, in test [6] (H69AR cells + 2 uM doxorubicin), the differential viability (reversal) is 4.72% (inactive). The values for the inhibition in test [7], in test [8] and in test [14] were -3.2% (inactive), -0.17% (inactive) and 0.815% (inactive), respectively. The growth inhibition is -7.61% (inactive) in test [9] and -2.98% (inactive) in [10]. Also, the viability increase in test [11] is -1.7% (inactive). Besides, the RAM network inhibition in [15] is 1.17% (inactive).
Consider `COCCn1c(=N)c(C(=O)NCCc2ccccc2)cc2c(=O)n3cccc(C)c3nc21`, for which the viability in test [1] is 63.5%; in [3], 63.5% (inactive); in test [4], 86.6% (inactive); in test [5] it was 92.5% (inactive); in test [6] (setting [16]) it was 76.8%; in test [6] (setting [17]) it was 92.5%. Further, the values for the viability in [12] and in [13] were 66.8% (inactive) and 68.5% (inactive), respectively. In test [2], the Her2 level is 69% (inactive). Also, in [6] (H69AR cells + 2 uM doxorubicin), the differential viability (reversal) is 15.7% (inactive). The inhibition in [7] was -0.38% (inactive); in test [8], -8.83% (inactive); in test [14], 0.64% (inactive). Further, the growth inhibition in [9] is 1.32% (inactive); in [10] it was -10.6% (inactive). Besides, in test [11], the viability increase was -4.45% (inactive). Moreover, the RAM network inhibition in test [15] was 0.2% (inactive).
As for `COC(=O)COc1cccc(NC(=O)COc2ccccc2)c1`, the viability in test [1] was 99.5%; in test [3], 99.5% (inactive); in test [4], 90.7% (inactive); in test [5], 96.5% (inactive); in test [6] (setting [16]), 93.2%; in test [6] (setting [17]), 96.5%. Besides, the figures for the viability in [12] and in test [13] were 97.2% (inactive) and 93.7% (inactive), respectively. The Her2 level in test [2] is 122% (inactive). In addition, the differential viability (reversal) in [6] (H69AR cells + 2 uM doxorubicin) is 3.21% (inactive). Further, the inhibition in test [7] was -0.13% (inactive); in [8] it was -7.33% (inactive); in test [14], 1.66% (inactive). The growth inhibition in [9] was -12.5% (inactive); in test [10], 3.51% (inactive). Moreover, the viability increase in test [11] was -0.74% (inactive). Further, the RAM network inhibition in test [15] was 2.45% (inactive).
Turning to `CC(CC(=O)NC1CCSC1=O)c1ccccc1` (stereo not drawn), the viability in test [1] is 97%; in test [3] it was 97% (inactive); in [4] it was 89.2% (inactive); in test [5], 113% (inactive); in test [6] (setting [16]), 111%; in test [6] (setting [17]), 113%. For the same molecule, the viability in [12] is 96.5% (inactive); in test [13], 95.9% (inactive). Moreover, the Her2 level in test [2] is 87.5% (inactive). Besides, the differential viability (reversal) in test [6] (H69AR cells + 2 uM doxorubicin) is 1.77% (inactive). Further, the inhibition in test [7] was -4.32% (inactive); in test [8], 0% (inactive); in test [14], 0.235% (inactive). The growth inhibition in test [9] was 3.53% (inactive); in [10], 6.91% (inactive). In addition, the viability increase in test [11] is 2.46% (inactive). Also, the RAM network inhibition in test [15] is 1.17% (inactive).
On to `Cc1cccc(Cn2c(SCC(=O)Nc3ccccc3)nc3c2c(=O)[nH]c(=O)n3C)c1`, for which the viability in test [1] was 81.5%; in test [3] it was 81.5% (inactive); in test [4] it was 93.9% (inactive); in test [5], 81.8% (inactive); in test [6] (setting [16]), 81.8%; in test [6] (setting [17]), 81.8%. Also, the viability in test [12] is 91% (inactive); in test [13], 71% (inactive). Also, in test [2], the Her2 level is 97% (inactive). Moreover, in [6] (H69AR cells + 2 uM doxorubicin), the differential viability (reversal) was -0.02% (inactive). In addition, the inhibition was -1.33% (inactive) in test [7], 0% (inactive) in test [8] and 1.79% (inactive) in [14]. The figures for the growth inhibition in test [9] and in [10] were -12.4% (inactive) and -8.03% (inactive), respectively. Also, the viability increase in test [11] is -1.01% (inactive). Besides, in [15], the RAM network inhibition is 5.01% (inactive).
For `Cn1c(C(=O)NCC2CCCO2)cc2c(=O)n(C)c3ccccc3c21` (stereo not drawn), the viability is 95% in test [1]; 95% (inactive) in test [3]; 84.8% (inactive) in test [4]; 83.6% (inactive) in test [5]; 75.1% in test [6] (setting [16]); 83.6% in [6] (setting [17]). The figures for the viability in [12] and in test [13] were 92.9% (inactive) and 90.7% (inactive), respectively. For the same molecule, the Her2 level in [2] is 89% (inactive). For the same molecule, the differential viability (reversal) in [6] (H69AR cells + 2 uM doxorubicin) was 8.52% (inactive). Also, the inhibition is -2.31% (inactive) in [7], 2.17% (inactive) in test [8] and 2.33% (inactive) in [14]. For the same molecule, the growth inhibition in test [9] is -6.67% (inactive); in [10] it was 12.4% (inactive). The viability increase in test [11] was -4.43% (inactive). Further, the RAM network inhibition in test [15] was 0.71% (inactive).
In the case of `Cc1nc2ccccc2c2oc(C(=O)NCCCN3CCCC3=O)cc12`, the viability in test [1] is 91%; in test [3] it was 91% (inactive); in test [4], 84.3% (inactive); in test [5], 91.8% (inactive); in test [6] (setting [16]) it was 77.9%; in test [6] (setting [17]), 91.8%. The figures for the viability in test [12] and in [13] were 94.5% (inactive) and 96.8% (inactive), respectively. In addition, the Her2 level in test [2] was 97.5% (inactive). Besides, in [6] (H69AR cells + 2 uM doxorubicin), the differential viability (reversal) was 13.9% (inactive). Further, the results for the inhibition in [7], in test [8] and in test [14] were -5.73% (inactive), -2.62% (inactive) and 1.9% (inactive), respectively. Besides, the growth inhibition was -0.475% (inactive) in test [9] and -1.4% (inactive) in test [10]. Further, the viability increase in test [11] is -1.47% (inactive). The RAM network inhibition in test [15] was 6.62% (inactive).
Regarding `COc1ccc(NC(=O)NCCN2C(=O)C3C4C=CC(C4)C3C2=O)cc1` (stereo not drawn), the viability was 96% in [1]; 96% (inactive) in test [3]; 100% (inactive) in [4]; 101% (inactive) in test [5]; 97.5% in test [6] (setting [16]); 101% in [6] (setting [17]). Moreover, the viability was 99.1% (inactive) in [12] and 94.5% (inactive) in test [13]. For the same molecule, the Her2 level in test [2] is 91% (inactive). The differential viability (reversal) in test [6] (H69AR cells + 2 uM doxorubicin) was 3.28% (inactive). In addition, the values for the inhibition in test [7], in [8] and in [14] were -1.33% (inactive), 0.33% (inactive) and 1.5% (inactive), respectively. Also, the values for the growth inhibition in test [9] and in [10] were -5.58% (inactive) and 10.4% (inactive), respectively. In addition, in [11], the viability increase was -0.53% (inactive). Moreover, the RAM network inhibition in [15] is -1.15% (inactive).
Regarding `CC(C)c1ncc(C(O)c2cccc3ccccc23)n1C` (stereo not drawn), the viability in test [1] was 97.5%; in test [3] it was 97.5% (inactive); in [4], 113% (inactive); in [5], 87.5% (inactive); in [6] (setting [16]) it was 83.5%; in test [6] (setting [17]) it was 87.5%. For the same molecule, the viability is 81.6% (inactive) in test [12] and 79.1% (inactive) in test [13]. In test [2], the Her2 level is 129% (inactive). In addition, in test [6] (H69AR cells + 2 uM doxorubicin), the differential viability (reversal) is 4.07% (inactive). Besides, the inhibition in test [7] was -4.68% (inactive); in test [8] it was -5.5% (inactive); in test [14] it was 1.15% (inactive). The values for the growth inhibition in test [9] and in test [10] were -21.2% (inactive) and -7.64% (inactive), respectively. In addition, the viability increase in test [11] was -0.83% (inactive). In [15], the RAM network inhibition was 0.82% (inactive).
